Source: PubChem BioAssay AID602399 (Sanford-Burnham Center for Chemical Genomics, 2012)
About 2,800 (0.78%) of roughly 360,000 compounds were called active. The full list was thinned out, with actives kept by preference. A number with no mark means an inactive call. Cut-off read from the data, not from the text of the source: active = inhibition above about 26%; inactive = the rest.

Tested on: Nicotinate-nucleotide adenylyltransferase NadD (Staphylococcus aureus N315)
Experiment: inhibitors of S. aureus NadD, primary screen, biochemical, colorimetric, uHTS (AID 602399)
Conditions: purified NadD enzyme, colorimetric absorbance read-out; at 20 µM; hits give high values

In the case of `Cc1cc(C(=O)CSc2nc(N)cc(=O)[nH]2)c(C)n1CCc1ccc(Cl)cc1`, the inhibition was 45.2% (active).
With `CCOc1ccc(-c2n[nH]c(=S)n2/N=C/c2cc3c(cc2[N+](=O)[O-])OCO3)cc1` the inhibition was 33.3% (active).
For `COc1ccc(Cl)cc1C(=O)NNC(=S)NC(=O)/C=C/c1ccco1`, the inhibition was 41.2% (active).
For `C=CC1=C(C(=O)O)N2C(=O)[C@@H](NC(=O)/C(=N/OCC(=O)O)c3csc(N)n3)[C@H]2SC1`, the inhibition was 94.8% (active).
For `CCC(C)Cn1c(O)cc2nn(-c3nc4ccccc4s3)c(=O)c-2c1C` (stereo not drawn), the inhibition was 81.3% (active).
For `Clc1ccccc1CSc1nnc(-c2ccco2)c(-c2ccco2)n1`, the inhibition was 29.3% (active).
`O=C(Nc1nnc(-c2ccccc2)o1)c1cc(-c2cccs2)nc2ccccc12` was tested, and the inhibition was 40.6% (active).
For `CC(C)Oc1ccc(/C=C(\NC(=O)/C=C/c2ccco2)C(=O)NCCc2nc3ccccc3[nH]2)cc1`, the inhibition was 40.3% (active).
For `CC(C)(C)C1C/C(=C/c2ccco2)C(=O)/C(=C/c2ccco2)C1` (stereo not drawn), the inhibition was 41.6% (active).
For `Cc1ccc(Cn2nnc3c(=O)[nH]c(C4CCN(S(=O)(=O)/C=C/c5ccccc5)CC4)nc32)cc1`, the inhibition was 31.1% (active).
For `O=C(Nc1ccc(S(=O)(=O)Nc2nccs2)cc1)c1cc(-c2ccncc2)nc2ccccc12`, the inhibition was 52.3% (active).
`O=C(CSc1nc(Nc2ccccc2)nc(N2CCOCC2)n1)Nc1cc(Cl)ccc1O` was tested, and the inhibition was 37.7% (active).

In order of rising inhibition:
1. COCCNC(=O)C(c1ccc(C)cc1)N(C(=O)CCC(=O)Nc1ccccn1)c1cccc(C)c1 (stereo not drawn)  -8.33%
2. O=C1CC2(CC(c3ccc(Cl)cc3)=NO2)C(=O)N1c1ccccc1 (stereo not drawn)  -6.96%
3. COC(=O)COc1ccc2c(c1C)O/C(=C\c1ccco1)C2=O  -6.79%
4. C/C(CC(C)C)=N\Oc1nc(C)cc(C)n1  -5.32%
5. O=C(c1ccc(C(F)(F)F)cc1)N1CCC(=O)N([C@H](COCc2ccccc2)Cc2ccccc2)CC1  -5.31%
6. CCN(C(=O)CN1CCN(Cc2ccccc2)CC1)c1c(N)n(Cc2ccccc2)c(=O)[nH]c1=O  -5.19%
7. Cc1ccc(S(=O)(=O)N/N=C\c2cc3c(cc2[N+](=O)[O-])OCO3)cc1  -4.98%
8. Cc1nn(C)c(C)c1Sc1ccccc1N  -4.87%
9. CC1(Oc2cccc(F)c2)CCN(Cc2ccccc2OC(F)F)C1 (stereo not drawn)  -4.85%
10. CSc1nc(-c2ccco2)nn1C(=O)c1ccccc1Cl  -4.61%
11. Cc1cc(=O)[nH]c(SCc2ccc(Cl)cc2)n1  -4.15%
12. Cc1ccnc2nc(C(=O)Nc3nnc(-c4ccccc4)o3)nn12  -3.89%
13. CCOc1ccc(NC(=O)c2ccc(CSc3nnnn3C)cc2)cc1  -3.76%
14. O=C(CCc1ccccc1Cl)Nc1ccc(S(=O)(=O)Nc2nccs2)cc1  -3.71%
15. CN(C)c1nc(N)nc(Cn2nnc(-c3ccc(C(F)(F)F)cc3)n2)n1  -3.29%
16. CN(Cc1nc2ccc(F)cc2[nH]1)Cc1nc(CC2CC2)no1  -3.27%
17. CC(=O)Nc1ccc(SCC(=O)Nc2ccccc2Oc2ccccc2)cc1  -2.74%
18. Cc1ccc(Cl)cc1NC(=O)C1CCN(S(C)(=O)=O)CC1  -1.83%
19. CC(C#N)(NC(=O)CN1CCN(S(=O)(=O)c2cc(C(F)(F)F)ccc2Cl)CC1)C1CC1 (stereo not drawn)  -1.47%
20. O=C(Nc1ccc(S(=O)(=O)Nc2nccs2)cc1)c1cc(=O)[nH]c2ccccc12  -0.912%
21. COc1ccc(CCNC(=O)CN2C(=O)CCSc3ccccc32)c(OC)c1  -0.893%
22. O=C(/C=C/c1ccco1)NC(=S)N1CCCCC1  0.202%
23. CCCCCOc1ccc(/C=C/C(=O)NCCc2nc3ccccc3[nH]2)cc1OC  0.224%
24. COc1ccccc1N(CC(=O)N1CCCCC1)S(=O)(=O)c1ccccc1  0.503%
25. Cc1cc(C)cc(N(CC(=O)Nc2c(C)n(C)n(-c3ccccc3)c2=O)S(C)(=O)=O)c1  0.515%
26. CCOC(=O)N1CCC(NC(=O)CCc2cn(C)c3ccccc23)CC1  0.741%
27. CC1CCN(C(=S)NC2CC3CCC2C3)CC1 (stereo not drawn)  1.51%
28. CC(=O)Nc1ccc(NC(=O)C(C)n2c3ccccc3c3nc(=O)cc(C)n32)cc1 (stereo not drawn)  1.71%
29. Cc1ccccc1NC(=O)c1ccc(COc2ccc3c(C)cc(=O)oc3c2)cc1  1.94%
30. Cc1ccc(C(=O)NN(CCC#N)C2=NS(=O)(=O)c3ccccc32)cc1  2.03%
31. COc1ccc(Cl)cc1C(=O)NNC(=S)NC1CCCC1  2.3%
32. C/C=C/C=C/C(=O)O  2.73%
33. Cc1ccc(C(=O)N/C(=C/c2ccco2)C(=O)NCCc2c[nH]c3ccccc23)cc1C  2.77%
34. Cc1ccc2nc(-c3ccco3)c(Cc3cccc(Cl)c3)n2c1  2.81%
35. CCc1ccc2c(c1)C1(NN=C(c3ccccc3)S1)C(=O)N2 (stereo not drawn)  3.11%
36. CC(C)COC(=O)c1ccc(NC(=O)C2C3C=CC(C3)C2C(=O)O)cc1 (stereo not drawn)  3.38%
37. O=[N+]([O-])c1ccccc1/C=N/n1c(COc2ccccc2)n[nH]c1=S  4.33%
38. CC(C)(C)c1ccc(Cn2nnc3c(=O)[nH]c(C4CCCN(C(=O)c5ccco5)C4)nc32)cc1 (stereo not drawn)  4.55%
39. CCn1c(SCC(=O)N/N=C/c2ccccc2OCC(=O)O)nnc1-c1ccc(C(C)(C)C)cc1  5.5%
40. O=C(CSc1ccccc1)Nc1cc(Cl)ccc1Oc1ccccc1  6.26%
41. O=C(CSc1nc2ccc(Nc3nc(N4CCOCC4)nc(N4CCOCC4)n3)cc2s1)NCc1ccco1  8.01%
42. COC(=O)c1sccc1NC(=O)CSc1ccccc1NS(=O)(=O)c1cc(Cl)ccc1Cl  8.33%
43. O=C(Nc1nnc(-c2ccc(Cl)cc2)o1)c1ccccc1Br  9.64%
44. C=CC1=C(C(=O)O)N2C(=O)[C@@H](NC(=O)/C(=N\OCC(=O)O)c3csc(N)n3)[C@H]2SC1  15.8%
45. Cc1ccc(NC(=O)N2CCC(c3nc4c(nnn4Cc4c(F)cccc4Cl)c(=O)[nH]3)CC2)cc1  22.9%
46. Cc1cc(C(=O)CSc2nc(N)cc(=O)[nH]2)c(C)n1-c1cccc(F)c1  23.5%
